The list is not random: actives were taken first. Their share in the collection is about 11%.
INS promoter inh = TRM-6 insulin promoter activity inhibition; 130,000 tested, 0.9% active; TRM-6 cells (human fetal islet line), insulin promoter-eGFP reporter, imaging; reporter expression induced with tamoxifen; inhibition, % at 2 µM;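 active = inhibition above the mean plus 3 SD, with well images judged a real hit on visual review, cut at about 60% in these data, passing the limit was not always enough; inconclusive = inhibition over the cutoff but images rejected on review; inactive = inhibition not above the cutoff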
Lmaj promast = reduces viability of Leishmania major promastigotes; AID 1063; inhibition, % at 10 µM; resazurin fluorescence viability; 200,000 tested, 9% active; in the data active = inhibition above about 50%;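 also: promastigotes grown with compound for 44 hours at 28 °C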
WT yeast gro inh = growth inhibition of WT yeast, mitochondrial fusion screen; mitochondrial fusion phenotypic screen, WT strain; inhibition, % at 10 µM; 190,000 tested, 2.1% active; AID 1362; in the data active = inhibition above about 58%; tested in S. cerevisiae
Ins promoter up = MIN6 insulin promoter up-regulation | AID 1625 | z-score at 5 µM | MIN6 insulin promoter-GFP reporter, high-content imaging; active compounds read high | 190,000 tested, 0.3% active;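 active = z-score above 3 at 5 µM with at least 500 cells counted in the well; inconclusive = wells under 500 cells, flagged as cytotoxic or low count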
Autophagy mod = autophagy modulation, high-content screen; calls only at 10 µM (by protocol); 190,000 tested, 0.98% active; AID 463193; MEF GFP-LC3 puncta imaging; test concentration mostly 10 µM;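 active = percentage of spot-positive cells more than 3 SD above its plate mean, without a fluorescence outlier flag or 80% toxicity; inconclusive = no clear call, values can overlap the other calls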
Numbers stand for hits; n = inactive; u = inconclusive; x = no result shown.

SMILES | INS promoter inh | Lmaj promast | WT yeast gro inh | Ins promoter up | Autophagy mod
O=C(Cc1ccc(Br)cc1)N1CCN(Cc2ccccc2)CC1 | n | 87.4 | n | n | n
CN1CCC(N(C)c2nc(-c3ccccc3)nc3ccccc23)CC1 | n | 100.5 | n | n | n
CC(C)(C)C(O)C(Oc1ccc(Cl)cc1)n1cncn1 (stereo not given) | n | 82.1 | n | n | n
Nc1c(C(=O)NCc2ccco2)c2nc3ccccc3nc2n1Cc1ccccc1 | n | n | n | n | n
Cc1ccsc1C(=O)C1CCCN(Cc2c(C)nn(C(C)C)c2C)C1 (stereo not given) | x | n | n | n | n
CCCC[n+]1cc(/N=C(\[O-])OC)on1 | n | n | n | x | n
COc1cc2c(cc1OC)-c1c3c(cc4c1[C@@H](C2)N(C)CC4)OCO3 | n | 97.5 | n | n | n
Cc1ccc(/C=C2\C(=O)NC(=S)N(c3ccccc3F)C2=O)s1 | x | 100.6 | n | n | n
CCN1CCN(Cc2cc(Br)cc(OC)c2O)CC1 | n | n | n | x | n
O=C(NCCCN1CCOCC1)C(Cl)(Cl)Cl | n | 52.6 | n | n | n
CC1=C(/C=C/c2ccccc2)CCN(C)C1 | x | 98.6 | n | n | n
Cc1ccc(C(C)C)c(OCC#CCN2CCCC2)c1 | x | n | n | n | n
CC(=O)OC1N=C(c2ccccc2)c2cc(Br)ccc2NC1=O (stereo not given) | n | 84.9 | n | n | n
CC(c1ccccc1F)n1cc(C(=O)Nc2ccc3nc[nH]c3c2)nn1 (stereo not given) | n | 71.7 | n | n | n
Cc1ccc(N2CCN(CCc3ccccc3)CC2)cc1 | n | 83.6 | n | n | n
CCOCCN1CCC(OC(C)=O)C(C)C1 (stereo not given) | x | n | n | n | n
Cc1cccc(CSc2nc3c(cc2C#N)CN(C)CC3)c1 | n | n | n | n | n
OC(Cc1ccccc1)(c1ccccc1)C1CN2CCC1CC2 (stereo not given) | n | 92.2 | n | n | n
Nc1cc(Cl)c2nonc2c1[N+](=O)[O-] | n | 98.3 | n | n | n
CCOC(=O)C1(CCCc2ccccc2)CCN(C2CCC2)CC1 | x | n | n | n | n
COc1ccc(N2C(=O)/C(=C/c3cccs3)C(=O)NC2=S)cc1 | x | x | x | n | x
O=C(CF)NC(Nc1cccc2cccnc12)C(Cl)(Cl)Cl (stereo not given) | n | n | n | n | n
CCNc1ccc(P(=S)(N(C)C)N(C)C)cc1 | n | n | n | n | n
N#Cc1cc2c(nc1SCC(=O)Nc1cc(Cl)ccc1Cl)C1CCN2CC1 | n | n | n | n | n
O=C(C1CC(=O)N(c2ccc(F)c(Cl)c2)C1)N1CCC2(CC1)OCCO2 (stereo not given) | n | n | n | n | n
SMILES | INS promoter inh | Lmaj promast | WT yeast gro inh | Ins promoter up | Autophagy mod
Cn1c(O)c(/C=N/c2ncccn2)c(=O)n(C)c1=O | n | 78.0 | n | n | n
CCN1C(=O)NC(=O)/C(=C/c2cc(C)n(-c3sc(C)c(C)c3C#N)c2C)C1=O | n | n | n | n | n
Cc1cccc(N2CCN(CCc3ccccc3)CC2)c1C | n | n | n | n | n
CCOC(=O)C(O)(c1ccc(N(CC)S(=O)(=O)c2ccccc2)cc1)C(F)(F)F (stereo not given) | x | 99.6 | n | n | n
CP(C)(=O)CCC(=O)O | n | n | n | n | n
C=C(CO)CC1CC(O)[C@]2(C)OC3CC4OC5C[C@]6(C)O[C@]7(C)CCC8OC9C[C@]%10(C)OC%11C(C)=CC(=O)OC%11CC%10OC9C[C@@H](C)C8OC7CC6O[C@]5(C)C/C=C\C4OC3CC2O1 (stereo not given in full) | x | 55.6 | n | n | n
CCCCCSc1cc(OC)c(CCNC)cc1OC | n | 100.3 | n | n | n
CC(C)c1ccc(N2C(=O)NC(=O)/C(=C\C=C\c3ccco3)C2=O)cc1 | n | 66.6 | n | x | n
COc1ccccc1-n1c(Cc2ccccc2)nc2ccccc2c1=O | x | n | n | n | n
C=CCn1c(O)c(/C=N/NC(=O)CCCC)c(=O)[nH]c1=S | x | n | n | x | n
O=C(NCCN1CCOCC1)c1ccc(Cl)nc1 | x | x | x | n | x
COc1cc(C(c2c(C)[nH]n(-c3ccccc3)c2=O)c2c(C)[nH]n(-c3ccccc3)c2=O)cc(OC)c1OC | x | 95.0 | n | x | n
O=C(Oc1ccc([N+](=O)[O-])cc1)N1CCC(N2CCCCC2)CC1 | n | 92.7 | n | n | n
CC(=NCc1ccc2c(c1)OCO2)c1c(O)n(-c2ccccc2)c(=O)[nH]c1=O | x | x | x | n | x
O=C(Cc1ccccc1)N1CCN(Cc2cccc(Br)c2)CC1 | x | x | x | n | x
CC1=C2C3OC(=O)C(C)C3CC[C@@]2(C)C=CC1=O (stereo not given in full) | x | x | x | n | x
COCCNC(=O)CN1C(=O)CN=C(c2ccccc2)c2ccccc21 | x | x | x | n | x
O=C(c1cccc2ccccc12)C1CCCN(C2CCC2)C1 (stereo not given) | x | 73.6 | n | n | n
CC(C)(C)c1cc([N+](=O)[O-])cc(C(C)(C)C)c1O | n | n | n | n | n
NCC(CC(=O)O)C1CCCCC1 (stereo not given) | n | n | n | n | n
O=c1[nH]c(=O)n(C2CCCCCC2)c(O)c1C=NC1CCN(Cc2ccccc2)CC1 | x | 89.1 | n | n | n
CCOC(=O)C(O)(c1ccc(NC(=O)Oc2ccccc2)cc1)C(F)(F)F (stereo not given) | n | n | n | n | n
CCCCCCCSc1cc(OC)c(CCNC)cc1OC | x | 100.5 | 94.4 | n | n
CCOC(=O)c1c(-n2c(C)cc(/C=C3/C(=O)NC(=O)N(CC)C3=O)c2C)sc2c1CCCC2 | x | 95.8 | x | x | n
Brc1ccc2c(c1)C(OC1CN3CCC1CC3)c1ccccc1CS2 (stereo not given) | n | 100.3 | 82.1 | n | n
SMILES | INS promoter inh | Lmaj promast | WT yeast gro inh | Ins promoter up | Autophagy mod
CCOC(=O)c1c(N)n(Cc2ccco2)c2nc3ccccc3nc12 | n | n | n | n | n
CCCn1ncc(CN2CCCC(C(=O)c3cccc(OC)c3)C2)c1C (stereo not given) | n | n | n | x | n
O=c1c2ccccc2nc(SCC2CCCCO2)n1-c1ccccc1 (stereo not given) | n | 75.7 | n | n | n
CCOC(=O)C1CCN(/C=C2/C(=O)NC(=S)N(c3ccccc3F)C2=O)CC1 | x | 55.3 | n | n | n
O=C1NC(=O)C(=Cc2cc([N+](=O)[O-])ccc2N2CCCCC2)C(=O)N1 | n | 96.7 | n | x | n
CCCCCc1cc(O)c2c3c(c(=O)oc2c1)CN(C)CC3 | n | 99.2 | n | n | n
CC1N(O)C2CCCCCC2N1O (stereo not given) | n | n | n | n | n
CCOC(=O)C1=C(N)OC2=C(C(=O)CCC2)C12C(=O)N1c3c(ccc(C)c32)C(C)=CC1(C)C (stereo not given) | n | 78.7 | n | n | n
COc1ccc(C2=NCC(=S)Nc3ccc(Cl)cc32)cc1Cl | x | n | n | n | n
O=c1c2ccccc2[nH]c(=S)n1-c1ccc2c(c1)OCO2 | x | n | 63.3 | n | n
CC(=NCC1CCCO1)c1c(O)n(Cc2ccccc2)c(=O)[nH]c1=O (stereo not given) | x | n | n | n | n
O=C1N(c2nncs2)CCN1[N+](=O)[O-] | x | x | x | n | x
COCC(C)OC(=O)c1c(N)n(Cc2ccco2)c2nc3ccccc3nc12 (stereo not given) | n | 95.2 | n | x | n
CCOC(=O)c1nc2ccccc2c(=O)n1-c1cccc(C)c1 | n | n | n | n | n
O=C(N/N=C1/CN2CCC1CC2)c1cccc(O)c1 | x | n | x | x | n

Source: PubChem (several laboratories)
